Data on 12 compounds can be found in PubChem BioAssay (NCATS).

Experiment [1] can be described thus: HepG2 cells viability qHTS for Zika virus inhibitors (AID 1347168). Conditions: Zika counter-screen; series mostly up to 45.9 µM. Put shortly: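 Compounds were tested in concentration series on cells grown in DMEM containing 4% FBS. After 24 to 48 hours, cellular ATP was measured by luminescence with CellTiter Glo.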
Experiment [2] deals with Lysine-specific demethylase 5B (Homo sapiens) (UniProt Q9UGL1). Put plainly: Optimization screen for KDM5B Histone Demethylases FDH coupled qHTS against the LOPAC library (AID 1347166). Conditions: KDM5B demethylation, FDH-coupled NADH fluorescence (FDH is formaldehyde dehydrogenase); series mostly up to 57.5 µM. In a few lines:
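KDM5BDeltaAP (200nM final) preincubated 10 min with compound, then 12.5uM H3K4Me3, 25uM a-ketoglutarate, ascorbate, Fe(II), NAD+ and FDH added; 50mM HEPES pH 7.5, 0.01% Tween-20. NADH fluorescence (340/450 nm) change over 30 min, room temperature.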

Experiment [3] in a line: Tertiary RLuc qRT-PCR qHTS assay for Zika virus inhibitors (AID 1347169). Note: top concentration of the series differs between compounds; nearly all actives have a fitted effect of over 55% in size. Conditions: infected Vero cells, reporter luminescence, 48-72 h; series mostly up to 45.9 µM. In a few lines: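 Vero cells (1,000 per well) plated overnight at 37 degrees C, treated with compound in DMSO, then infected with recombinant ZIKV-RLuc (Cambodian) at MOI 1-2 for 48-72 hrs. Live-cell Renilla luciferase substrate added; luminescence read after 1-1.5 hrs.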

Records with an inconclusive call do not appear. A call without a number means that no potency is given here. The source made the active and inactive calls. Calls come from the whole dose curve; as a rule, active = well fitted curve in the direction sought with a large enough effect; inconclusive = small, poorly fitted or top-dose-only effect, or another doubt; inactive = no such curve, though single readings can be large; an effect the other way counts as inactive or inconclusive.

Sequence of Lysine-specific demethylase 5B (Homo sapiens) (Q9UGL1 whole entry, looked up): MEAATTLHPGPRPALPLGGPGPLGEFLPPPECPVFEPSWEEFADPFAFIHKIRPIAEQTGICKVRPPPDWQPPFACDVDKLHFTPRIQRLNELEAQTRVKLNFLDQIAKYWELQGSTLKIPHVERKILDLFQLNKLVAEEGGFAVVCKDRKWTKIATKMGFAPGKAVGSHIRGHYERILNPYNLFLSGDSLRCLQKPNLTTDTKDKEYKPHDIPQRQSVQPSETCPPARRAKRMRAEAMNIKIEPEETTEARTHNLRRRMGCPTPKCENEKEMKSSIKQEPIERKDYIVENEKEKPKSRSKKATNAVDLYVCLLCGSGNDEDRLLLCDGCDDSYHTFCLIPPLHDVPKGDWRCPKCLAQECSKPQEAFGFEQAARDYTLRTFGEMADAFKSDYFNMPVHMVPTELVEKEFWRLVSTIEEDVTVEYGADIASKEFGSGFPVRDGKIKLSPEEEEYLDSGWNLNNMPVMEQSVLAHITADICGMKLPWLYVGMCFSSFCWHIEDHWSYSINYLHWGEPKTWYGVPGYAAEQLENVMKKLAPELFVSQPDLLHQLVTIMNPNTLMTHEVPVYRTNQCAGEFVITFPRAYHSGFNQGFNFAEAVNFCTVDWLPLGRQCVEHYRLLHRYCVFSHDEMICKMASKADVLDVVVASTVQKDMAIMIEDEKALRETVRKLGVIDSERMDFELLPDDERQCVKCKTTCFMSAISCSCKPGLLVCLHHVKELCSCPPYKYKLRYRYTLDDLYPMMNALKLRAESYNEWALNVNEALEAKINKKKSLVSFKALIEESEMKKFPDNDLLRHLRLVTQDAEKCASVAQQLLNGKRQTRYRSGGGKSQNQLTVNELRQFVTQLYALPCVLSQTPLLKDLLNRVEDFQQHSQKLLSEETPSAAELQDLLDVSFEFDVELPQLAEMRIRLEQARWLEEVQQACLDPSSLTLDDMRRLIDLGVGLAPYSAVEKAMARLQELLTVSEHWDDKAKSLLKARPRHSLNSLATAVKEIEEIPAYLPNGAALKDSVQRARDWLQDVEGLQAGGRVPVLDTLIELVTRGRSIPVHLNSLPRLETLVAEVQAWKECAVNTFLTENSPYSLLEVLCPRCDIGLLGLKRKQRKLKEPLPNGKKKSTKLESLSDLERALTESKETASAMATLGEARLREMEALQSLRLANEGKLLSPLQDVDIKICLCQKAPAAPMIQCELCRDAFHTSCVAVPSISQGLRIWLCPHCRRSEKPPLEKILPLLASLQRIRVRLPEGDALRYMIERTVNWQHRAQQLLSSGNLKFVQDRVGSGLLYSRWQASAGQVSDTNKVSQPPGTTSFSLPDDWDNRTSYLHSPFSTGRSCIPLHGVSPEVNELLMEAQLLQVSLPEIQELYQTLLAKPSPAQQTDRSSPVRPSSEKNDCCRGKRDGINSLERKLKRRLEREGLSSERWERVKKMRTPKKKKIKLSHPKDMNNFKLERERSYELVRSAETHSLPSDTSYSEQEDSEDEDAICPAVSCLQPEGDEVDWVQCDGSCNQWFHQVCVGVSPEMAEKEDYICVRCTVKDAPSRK

As to `C[C@H]1c2cccc(O)c2C(O)=C2C(=O)[C@]3(O)C(O)=C(C(N)=O)C(=O)[C@@H](N(C)C)[C@@H]3[C@@H](O)[C@@H]21`, in experiment [1], the compound was called inactive. On to `Cn1ccc2cc3c(cc21)CCN3C(=O)Nc1cccnc1`, for which the call in experiment [2] and in experiment [1] was inactive. Besides, the Potency entry in experiment [3] is “inactive”. With `CN1CCC(=C2c3ccccc3C=Cc3ccccc32)CC1`, the outcome in experiment [2] was inactive. Turning to `Nc1nnc(-c2cccc(Cl)c2Cl)c(N)n1`, in experiment [2], the call was inactive. As for `Clc1ccc2nsnc2c1NC1=NCCN1`, in experiment [2], the outcome was inactive. `O=C(c1ccc(F)cc1)C1CCN(CCn2c(=O)[nH]c3ccccc3c2=O)CC1`: the outcome in experiment [2] and in experiment [1] was inactive. Further, the Potency result in experiment [3] is “inactive”. As to `CCOC(=O)Nc1ccc(NCc2ccc(F)cc2)nc1N`, in experiment [1], the compound was called inactive. For the same compound, the Potency entry in experiment [3] is “inactive”. `Clc1ccc2c(c1)C(N1CCNCC1)=Nc1ccccc1O2`: the compound was called inactive in experiment [2]. Turning to `CC(C)Cc1ccc(C(C)C(=O)O)cc1` (stereo not drawn), the outcome in experiment [2] was inactive. Consider `COc1cc2c(c(OC)c1OC)-c1ccc(OC)c(=O)cc1[C@@H](NC(C)=O)CC2`, for which, in experiment [2], the call was inactive. As to `CN(C)CCCN1c2ccccc2CCc2ccc(Cl)cc21`, the outcome in experiment [2] was inactive. Turning to `CC(C)(C)C(=O)Oc1ccc(S(=O)(=O)Nc2ccccc2C(=O)NCC(=O)O)cc1`, the compound was called inactive in experiment [1]. Besides, in experiment [3], the Potency result is “inactive”.
